Each structure is given as a SMILES string. The panel holds about 79,000 compounds, 15% with a hit somewhere; the sample as a whole holds those more often. Unmarked numbers belong to inactive results. Active and inactive are the calls of the source. No stated cut-off is given here; in the data, active means growth inhibition above about 70%; inactive means the rest.

Growth inhibition data for 40 compounds are collected here from PubChem BioAssay (NCI).

The first test is described as follows: NCI Yeast Anticancer Drug Screen. Data for the cln2 rad14 strain (AID 165).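 Further: 0% = growth equal to vehicle treated cultures.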 To be noted: S. cerevisiae cln2 rad14 strain, at 50.0 µM, stronger effect = higher value. In a few lines: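 The screen exposed genetically defined yeast (cln2 rad14) to test compounds and scored growth inhibition relative to vehicle-treated controls.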
For `COc1ccc(-c2cc(=O)c3cc(C)c(C)c(C(=O)O)c3o2)cc1`, the growth inhibition was 10.8%. For `Cc1ccc(S(=O)(=O)/N=C2\CCN(S(=O)(=O)c3ccccc3)N2S(=O)(=O)c2ccc(C)cc2)cc1`, the growth inhibition was 9.85%. On to `COc1cc(/C=C(\OC(C)=O)c2ccc3c(c2)OCO3)cc(OC)c1OC`, for which the growth inhibition was 13.6%. On the same count and under the same terms, then `Cc1cccc(C)c1NC(=O)Oc1ccc(Cl)cc1Cc1ccccc1`, with 98.9% (active); and `CC1CCCCC12COC(O)CO2` (centres undefined), with -11.7%. The same measure, in the same setting: next, `Nc1cccc(OCC2CCCN3CCCCC23)c1` (centres undefined): 2.45%. As for `CCCCCCC(=O)/C=C/c1cc(Cl)cc(Cl)c1OCOC`, the growth inhibition was -4.4%.

For `CC1(c2ccccc2)CCCCC1OC(N)=O` (centres undefined), the growth inhibition is 27.5%.

For the compound `O=C(OCC(OC(=O)c1ccccc1)C(OC(=O)c1ccccc1)C(OC(=O)c1ccccc1)c1nn[nH]n1)c1ccccc1` (centres undefined), the growth inhibition was 86.9% (active). Turning to `COC(=O)/C(C)=C/C=C/C(C)C(O)C(C)C1OC(CC(OC)OC)C(C)C(O)C1C` (centres undefined), the growth inhibition was 2.65%. As to `CCOC(=O)c1cc2cc(C)cc(C(=O)c3ccc([N+](=O)[O-])cc3)c2[nH]1`, the growth inhibition is 4.15%. For `CC(C)N1CC2CC(CN(C(=O)c3ccc(Cl)cc3)C2)C1`, the growth inhibition was 2.95%. In the case of `CC(C)C(NC(=O)C1CSC(C)(C)N1C=O)C(N)=O` (centres undefined), the growth inhibition is -6.7%. For the compound `CCCOC(=O)/C=C/C(=O)N1CC(C)N(C(=O)/C=C/C(=O)OCCC)CC1C` (centres undefined), the growth inhibition is 42.6%. For `O=S(=O)(Nc1ccccc1C(O)c1ccccc1)c1ccccc1` (centres undefined), the growth inhibition is -27%. For the compound `CCOC(=O)CCc1c(C)c2c(OC(C)=O)cc(OC(C)=O)cc2oc1=O`, the growth inhibition is 13.4%.

`C/C(=C/c1ccccc1)C(=O)O`: the growth inhibition was -20.1%.

`O=C(O)Cc1cc2cccc([N+](=O)[O-])c2[nH]1`: the growth inhibition was -1.85%.

As to `NC(=O)N/N=C(\c1ccccc1)C1CCCCc2ccccc21` (centres undefined), the growth inhibition is 9.95%. As to `ClCCCCC(Cl)(Cl)Cl`, the growth inhibition was -16.3%. For the compound `CS(=O)(=O)OC1C(OC(=O)c2ccccc2)COC(OCc2ccccc2)C1OS(C)(=O)=O` (centres undefined), the growth inhibition was -13.3%. As to `CCCCCc1cc(O)cc2c1Oc1cc(O)cc(C(=O)CCCC)c1C(=O)O2`, the growth inhibition was -9.9%.

As to `Cc1cc2nc(CC(O)c3nc4cc(C)c(C)cc4[nH]3)[nH]c2cc1C` (centres undefined), the growth inhibition is 5.1%. For `Clc1ccccc1-c1nnc(-c2cccc(-c3nnc(-c4ccccc4Cl)o3)n2)o1`, the growth inhibition is -9.1%.

Regarding `CCOc1cccc(/C=N/N=C2\C(=O)Nc3c(Cl)cc(Cl)cc32)c1O`, the growth inhibition is 40.8%. For the compound `CCCC=Nc1ccccc1`, the growth inhibition was -19.9%. On the same count and under the same terms, next, `CN1CC(O)C(C(=O)NC23CC4CC(CC(C4)C2)C3)C1` (centres undefined): 14.1%; `CCCCCCCCCCN=C(N)CSSCC(N)=NCCCCCCCCCC`: 92.8% (active). For `O=C1NC2(CCCCC2)C(=O)N1CCN1C(=O)NC2(CCCCC2)C1=O`, the growth inhibition is 8.85%. On the same count and under the same terms, next, `COc1cc(C(OC(C)=O)OC(C)=O)c(Cl)cc1OC(C)=O`: -2.1%; `COC1=CC(=O)C(=O)C=C1C(C)(C)C`: 2.45%; `N#CCCC(=O)O`: 3.45%.

For the compound `O=C(Nc1ccccc1C(=O)O)C(=O)C(C(=O)c1ccccc1-c1ccccc1)C1OC(=O)c2ccccc21` (centres undefined), the growth inhibition is -38.6%. With `O=S1(=O)c2ccccc2NC(c2ccc3ccccc3c2)CC1c1ccccc1F` (centres undefined), the growth inhibition is 4.95%. As to `Cc1nc(N)sc1C(=O)/C=C/c1ccc([N+](=O)[O-])cc1`, the growth inhibition is 20.8%.

Turning to `CCC(C)(O)C#CC#CC(C)(O)CC` (centres undefined), the growth inhibition is 16.6%. Regarding `COc1ccc(OC)c(NC(=O)C(=O)C(C(=O)c2ccccc2F)C2OC(=O)c3ccccc32)c1` (centres undefined), the growth inhibition was -15.8%. With `C[C@@]12CCC(=O)c3coc(c31)C(=O)c1cc3c(cc12)C(=O)C=CC3=O`, the growth inhibition is 91.4% (active). In the case of `Clc1ccc(-c2nc(CSc3ccccn3)cs2)cc1`, the growth inhibition was -22.2%.

As to `O=C(O)C(CCl)(CCl)CCl`, the growth inhibition was 17.6%.

Another test is described as follows: NCI Yeast Anticancer Drug Screen. Data for the bub3 strain (AID 167). Conditions: S. cerevisiae bub3 mutant strain, at 50.0 µM, stronger effect = higher value. In a few lines:
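Mutant yeast screening strain plus compound; vehicle-treated cultures serve as the 0% inhibition reference.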
With `COc1ccc(-c2cc(=O)c3cc(C)c(C)c(C(=O)O)c3o2)cc1`, the growth inhibition is -8.7%.

As to `Cc1ccc(S(=O)(=O)/N=C2\CCN(S(=O)(=O)c3ccccc3)N2S(=O)(=O)c2ccc(C)cc2)cc1`, the growth inhibition is 11.8%. With `COc1cc(/C=C(\OC(C)=O)c2ccc3c(c2)OCO3)cc(OC)c1OC`, the growth inhibition was 44%.

On to `Cc1cccc(C)c1NC(=O)Oc1ccc(Cl)cc1Cc1ccccc1`, for which the growth inhibition is 99.3% (active). Consider `CC1CCCCC12COC(O)CO2` (centres undefined), for which the growth inhibition is -24.1%. Regarding `Nc1cccc(OCC2CCCN3CCCCC23)c1` (centres undefined), the growth inhibition is 6.05%.

For the compound `CCCCCCC(=O)/C=C/c1cc(Cl)cc(Cl)c1OCOC`, the growth inhibition is 18.4%.

On to `O=C(OCC(OC(=O)c1ccccc1)C(OC(=O)c1ccccc1)C(OC(=O)c1ccccc1)c1nn[nH]n1)c1ccccc1` (centres undefined), for which the growth inhibition was 85.2% (active). With `COC(=O)/C(C)=C/C=C/C(C)C(O)C(C)C1OC(CC(OC)OC)C(C)C(O)C1C` (centres undefined), the growth inhibition was 2.9%.

For the compound `CCOC(=O)c1cc2cc(C)cc(C(=O)c3ccc([N+](=O)[O-])cc3)c2[nH]1`, the growth inhibition is -0.55%. Take `CC(C)N1CC2CC(CN(C(=O)c3ccc(Cl)cc3)C2)C1`: the growth inhibition is -16.4%. With `CC(C)C(NC(=O)C1CSC(C)(C)N1C=O)C(N)=O` (centres undefined), the growth inhibition was 36.7%. Consider `CCCOC(=O)/C=C/C(=O)N1CC(C)N(C(=O)/C=C/C(=O)OCCC)CC1C` (centres undefined), for which the growth inhibition was -2.9%. On to `O=S(=O)(Nc1ccccc1C(O)c1ccccc1)c1ccccc1` (centres undefined), for which the growth inhibition is 13.5%.

As to `CCOC(=O)CCc1c(C)c2c(OC(C)=O)cc(OC(C)=O)cc2oc1=O`, the growth inhibition is -1.05%. With `C/C(=C/c1ccccc1)C(=O)O`, the growth inhibition is -20.8%. On the same count and under the same terms, then `O=C(O)Cc1cc2cccc([N+](=O)[O-])c2[nH]1`, with -16.1%. Turning to `NC(=O)N/N=C(\c1ccccc1)C1CCCCc2ccccc21` (centres undefined), the growth inhibition was 43%.

For `ClCCCCC(Cl)(Cl)Cl`, the growth inhibition is 21.9%. On to `CS(=O)(=O)OC1C(OC(=O)c2ccccc2)COC(OCc2ccccc2)C1OS(C)(=O)=O` (centres undefined), for which the growth inhibition is 5.35%. On the same count and under the same terms, then `CCCCCc1cc(O)cc2c1Oc1cc(O)cc(C(=O)CCCC)c1C(=O)O2`, with -9.4%; and `Cc1cc2nc(CC(O)c3nc4cc(C)c(C)cc4[nH]3)[nH]c2cc1C` (centres undefined), with -4.9%; and `Clc1ccccc1-c1nnc(-c2cccc(-c3nnc(-c4ccccc4Cl)o3)n2)o1`, with -3.4%. Turning to `CCOc1cccc(/C=N/N=C2\C(=O)Nc3c(Cl)cc(Cl)cc32)c1O`, the growth inhibition was 34.1%. Regarding `CCCC=Nc1ccccc1`, the growth inhibition is 10.8%.

Regarding `CN1CC(O)C(C(=O)NC23CC4CC(CC(C4)C2)C3)C1` (centres undefined), the growth inhibition was 10.4%.

On to `CCCCCCCCCCN=C(N)CSSCC(N)=NCCCCCCCCCC`, for which the growth inhibition was 95% (active). Regarding `O=C1NC2(CCCCC2)C(=O)N1CCN1C(=O)NC2(CCCCC2)C1=O`, the growth inhibition was -14.3%. Regarding `COc1cc(C(OC(C)=O)OC(C)=O)c(Cl)cc1OC(C)=O`, the growth inhibition was -2.6%. Regarding `COC1=CC(=O)C(=O)C=C1C(C)(C)C`, the growth inhibition is 49.4%. As for `N#CCCC(=O)O`, the growth inhibition was 2.5%. Regarding `O=C(Nc1ccccc1C(=O)O)C(=O)C(C(=O)c1ccccc1-c1ccccc1)C1OC(=O)c2ccccc21` (centres undefined), the growth inhibition is 6.25%. On the same count and under the same terms, next, `O=S1(=O)c2ccccc2NC(c2ccc3ccccc3c2)CC1c1ccccc1F` (centres undefined): -18.4%. For the compound `Cc1nc(N)sc1C(=O)/C=C/c1ccc([N+](=O)[O-])cc1`, the growth inhibition is 15.1%. Same read-out and setting: next, `CCC(C)(O)C#CC#CC(C)(O)CC` (centres undefined): -5.35%. As to `COc1ccc(OC)c(NC(=O)C(=O)C(C(=O)c2ccccc2F)C2OC(=O)c3ccccc32)c1` (centres undefined), the growth inhibition is -60.2%. `C[C@@]12CCC(=O)c3coc(c31)C(=O)c1cc3c(cc12)C(=O)C=CC3=O`: the growth inhibition was 92.2% (active). In the case of `Clc1ccc(-c2nc(CSc3ccccn3)cs2)cc1`, the growth inhibition is 28.9%. With `O=C(O)C(CCl)(CCl)CCl`, the growth inhibition was 13.8%.
